Test results as given in PubChem BioAssay (NCATS).
Where “and” joins values, the source holds several entries; their conditions need not be identical. Equal entries are not always repeated. Records with an inconclusive call do not appear. The source holds several records for some structures; these can differ, active in one and inactive in another. Calls of active or inactive are those of the source. Unless noted, calls come from the whole dose curve; as a rule, active = well fitted curve in the direction sought with a large enough effect; inconclusive = small, poorly fitted or top-dose-only effect, or another doubt; inactive = no such curve, though single readings can be large; an effect the other way counts as inactive or inconclusive. Numbered stars: 1 amine (or outer) side, 2 acyl side, 3 side chain; on linkers, the order of the positions; unused ones are H or OH. Bridge positions count the residues as written; N and C are the ends. Square brackets hold non-standard residues; d marks the D form. Peptide text beside a SMILES is read from it. I, II: the chains in the order shown. Actinocin(9to1) = Cc1c2oc3c(C)ccc(C(=O)[*:1])c3nc-2c(C(=O)[*:2])c(N)c1=O; NMeV = CN[CH](C(=O)O)C(C)C; Sar = CNCC(=O)O

Experiments:
[1] = qHTS for Inhibitors of the Functional Ribonucleoprotein Complex (vRNP) of Lassa (LASV) Arenavirus: LASV Primary Screen - GLuc reporter signal (AID 1347082; calls by dose curve; tested in HEK293 reporter line; note: nearly all actives have a fitted effect of over 60% in size; note: potency is the fitted concentration of half-maximal effect; for activity change, negative = inhibition: % is set by controls: 0 for no effect and ±100 for the full control effect)
[2] = qHTS for Inhibitors of the Functional Ribonucleoprotein Complex (vRNP) of Lassa (LASV) Arenavirus: Viability assay - alamar blue signal for LASV Primary Screen (AID 1347083; calls by dose curve; tested in HEK293 reporter line; note: nearly all actives have a fitted effect of over 80% in size; note: potency is the fitted concentration of half-maximal effect)
[3] = qHTS for Inhibitors of the Functional Ribonucleoprotein Complex (vRNP) of Lymphocytic Choriomeningitis Arenaviruses (LCMV): Viability assay - alamar blue signal for LCMV Primary Screen (AID 1347085; calls by dose curve; tested in HEK293 reporter line; note: nearly all actives have a fitted effect of over 80% in size; note: potency is the fitted concentration of half-maximal effect)
[4] = biological target: Nucleoprotein (Lymphocytic choriomeningitis virus (strain Armstrong)) (UniProt P09992); test: qHTS for Inhibitors of the Functional Ribonucleoprotein Complex (vRNP) of Lymphocytic Choriomeningitis Arenaviruses (LCMV): LCMV Primary Screen - GLuc reporter signal (AID 1347086; calls by dose curve; note: nearly all actives have a fitted effect of over 70% in size; note: potency is the fitted concentration of half-maximal effect; for activity change, negative = inhibition: % is set by controls: 0 for no effect and ±100 for the full control effect)
[5] = Primary qHTS to identify inhibitors of SARS-CoV-2 cell entry (AID 1645846; calls by dose curve; note: nearly all actives have a fitted effect of over 45% in size; note: potency is the fitted concentration of half-maximal effect); conditions: activity change, negative = inhibition: at 57.1 µM (top of the series) unless noted
Outline: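 HEK293 cells stably expressing human ACE2, pre-treated 1 h with compound, then infected with MLV particles pseudotyped with Wuhan-Hu-1 spike (C-terminal 19-aa truncation). Luciferase luminescence after 48 h at 37 °C, normalised to spike PP and bald PP.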

[6] = biological target: Cytochrome P450 3A4 (Homo sapiens) (UniProt P08684); test: qHTS Assay for Inhibitors and Substrates of Cytochrome P450 3A4 (AID 884); note: nearly all actives have a fitted effect of over 50% in size; note: potency is the fitted concentration of half-maximal effect; for activity change, negative = inhibition: % is set by controls: 0 for no effect and ±100 for the full control effect
Outline: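 20 nM human CYP3A4 with 25 uM Luciferin-PPXE (at KM) in 200 mM KPO4, preincubated 10 min with compound; NADPH regeneration started a 60 min RT reaction. Luciferin detected by luminescence, normalized to 57 uM ketoconazole as full inhibition.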

[7] = MultiTox-Fluor Cytotoxicity Assay - LYMP1-003 - Dead Cells (AID 961); note: nearly all actives have a fitted effect of over 70% in size
Outline: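 LYMP1-003 lymphoblastoid, 2500 cells/well, 5 hr settle then 16 hr cpd at 37 C; MultiTox-Fluor reagent 60 min RT; Ex/Em 485/520 dead-cell signal; norm. DMSO = 0%, 15 uM tetraoctylammonium bromide = 100%; Hill AC50.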

[8] = Cell Viability - LYMP1-003 - Assay at 40 hr (AID 964); note: % is set by controls: 0 for no effect and ±100 for the full control effect; nearly all actives have a fitted effect of over 60% in size
Outline: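 Human lymphoblastoid LYMP1-003 cells, 2500/well in complete medium, rested 5 hr at 37 C, then exposed to compounds for 40 hr at 37 C. Viability read as intracellular ATP by CellTiter-Glo luminescence; AC50 from Hill fits of concentration-response data.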

[9] = Cell Viability - LYMP2-010 (AID 981); note: % is set by controls: 0 for no effect and ±100 for the full control effect; nearly all actives have a fitted effect of over 55% in size
Outline: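 Human lymphoblastoid LYMP2-010 cells (2500/well) were preincubated 5 hr at 37 C, then exposed to compounds for 24 hr at 37 C in complete medium. Intracellular ATP was measured by CellTiter-Glo luminescence after 30 min at room temperature; AC50 from Hill-fitted concentration-response.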

[10] = qHTS assay for small molecule agonists of the antioxidant response element (ARE) signaling pathway (AID 651741; active = well fitted activation curve with a large enough effect in the signal ratio; the % refers to the signal ratio; note: potency is the fitted concentration of half-maximal effect; for activation: % of control where 0% means no effect)
Outline: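 ARE-bla HepG2 cells (beta-lactamase reporter under ARE control) were plated at 2,000 cells/well, preincubated 5 h at 37 C/5% CO2, then treated with DMSO-dissolved compounds for 16 h at 37 C; LiveBLAzer B/G FRET substrate added, fluorescence read after 2 h at room temperature.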

[11] = biological target: Nuclear receptor ROR-gamma (Homo sapiens) (UniProt P51449); test: qHTS assay for small molecule antagonists of the retinoid-related orphan receptor gamma (ROR-gamma) signaling pathway (AID 651802); note: % is set by controls: 0 for no effect and ±100 for the full control effect; nearly all actives have a fitted effect of over 60% in size
Outline: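 CHO cells carrying TET-inducible ROR-gamma and an ROR response element–luciferase reporter were exposed to compound, then induced with doxycycline. After 16hr at 37C, luminescence was read; lower signal indicates antagonism.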

[12] = qHTS assay for small molecule agonists of the antioxidant response element (ARE) signaling pathway measured by Nrf2-dependant transcriptional activity - cell viability counter screen (AID 720653; active = well fitted curve in the direction sought with a large enough effect in the repeat runs; an effect the other way counts as inactive or inconclusive; note: % is set by controls: 0 for no effect and ±100 for the full control effect); conditions: ARE-bla HepG2 viability, CellTiter-Glo ATP luminescence, 16 h; max response: stronger effect = lower value
Outline: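 ARE-bla HepG2 cells (2,000/well) rested 5 hrs at 37C/5% CO2, then exposed to compounds in DMSO for 16 hrs. Viability was read in the same wells as intracellular ATP by luminescence, 30 min at room temperature after reagent addition.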

[13] = biological target: Cytochrome P450 3A4 (Homo sapiens) (UniProt P08684); test: qHTS Assay for Activators of Cytochrome P450 3A4 (AID 885); note: nearly all actives have a fitted effect of over 65% in size
Outline: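 Steps: enzyme/substrate mix dispensed; compound added, 10 min RT; NADPH regeneration solution added, 60 min RT; luciferin detection buffer stops reaction; 20 min later luminescence measured.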

[14] = Validation screen for inhibitors of Lassa infection (AID 463096; calls by dose curve; note: potency is the fitted concentration of half-maximal effect)
[15] = biological target: Alpha-galactosidase (Coffea arabica) (UniProt Q42656); test: Counterscreen for Glucocerebrosidase Inhibitors: qHTS Assay for Coffee Bean alpha-Galactosidase at pH 5.9 (AID 998);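 note: plate controls were uninhibited enzyme for no effect and no-enzyme basal signal for full effect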
Outline: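 Green coffee bean enzyme (2 nM final) was incubated with compounds (0.7 nM–77 uM) and 4-methylumbelliferyl alpha-D-galactopyranoside (80 uM) in citrate buffer pH 5.9, 20 min at room temperature. High-pH stop; fluorescence 365/440 nm; AC50 from Hill fits.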

[16] = Inducers of the Endoplasmic Reticulum Stress Response (ERSR) in human glioma: Validation (AID 504836); note: 0% is about no effect
Outline: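 Stably transfected U87-MG human glioma cells carrying a GRP78-based luminescent sensor were seeded at 1000 cells/well, pin-dosed with compounds and incubated 16 h. Luciferase reagent was then added, and end-point luminescence was read after 10 min at room temperature.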

[17] = biological target: M-phase phosphoprotein 8 (Homo sapiens) (UniProt Q99549); test: qHTS Validation Assay for Inhibitors for MPP8 Chromodomain Interactions with Methylated Histone Tails (AID 488949); note: nearly all actives have a fitted effect of over 55% in size; note: potency is the fitted concentration of half-maximal effect
Outline: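 MPP8 (50 nM) was pre-bound to 50 nM biotinylated H3(1-18)K9me3 peptide in PBS pH 7.4 with 0.01% Tween-20. Compounds were then added for 30 min at room temperature, and complex disruption was read by AlphaScreen with streptavidin donor and nickel-chelate acceptor beads.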

[18] = biological target: Alpha-galactosidase (Coffea arabica) (UniProt Q42656); test: Counterscreen for Glucocerebrosidase Inhibitors: qHTS Assay for Coffee Bean alpha-Galactosidase at pH 4.5 (AID 957);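 note: plate controls were enzyme alone for no effect and no enzyme for full effect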
Outline: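 Green coffee bean enzyme (2 nM final) was incubated with compounds (0.7 nM to 77 uM) and 4-methylumbelliferyl alpha-D-galactopyranoside (80 uM final) in 50 mM citric acid, 0.005% Tween-20, pH 4.5, 20 min at room temperature; AC50 from Hill fits.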

M-phase phosphoprotein 8 (Homo sapiens), sequence (Q99549 whole entry, looked up): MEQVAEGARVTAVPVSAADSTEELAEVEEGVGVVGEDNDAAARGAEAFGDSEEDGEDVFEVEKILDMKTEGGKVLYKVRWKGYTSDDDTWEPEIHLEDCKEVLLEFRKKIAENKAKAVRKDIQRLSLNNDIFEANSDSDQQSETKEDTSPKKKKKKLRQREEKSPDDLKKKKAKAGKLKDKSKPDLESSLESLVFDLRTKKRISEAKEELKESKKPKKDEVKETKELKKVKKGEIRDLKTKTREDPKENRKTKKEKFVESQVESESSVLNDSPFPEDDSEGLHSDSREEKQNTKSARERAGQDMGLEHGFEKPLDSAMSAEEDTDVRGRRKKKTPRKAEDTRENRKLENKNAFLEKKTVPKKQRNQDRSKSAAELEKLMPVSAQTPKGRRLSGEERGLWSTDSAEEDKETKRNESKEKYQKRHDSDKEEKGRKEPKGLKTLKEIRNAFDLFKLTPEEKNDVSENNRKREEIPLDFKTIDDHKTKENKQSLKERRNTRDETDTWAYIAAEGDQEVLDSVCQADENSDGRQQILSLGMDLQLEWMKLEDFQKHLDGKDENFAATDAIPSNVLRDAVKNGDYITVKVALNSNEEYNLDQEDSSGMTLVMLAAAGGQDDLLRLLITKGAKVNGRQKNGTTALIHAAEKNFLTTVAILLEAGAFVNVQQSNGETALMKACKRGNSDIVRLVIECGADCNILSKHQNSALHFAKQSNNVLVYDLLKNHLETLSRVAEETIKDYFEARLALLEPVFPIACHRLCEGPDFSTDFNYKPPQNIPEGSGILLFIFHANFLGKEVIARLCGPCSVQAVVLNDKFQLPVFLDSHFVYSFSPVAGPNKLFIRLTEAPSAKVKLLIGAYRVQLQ
Nuclear receptor ROR-gamma (Homo sapiens), sequence (P51449 whole entry, looked up): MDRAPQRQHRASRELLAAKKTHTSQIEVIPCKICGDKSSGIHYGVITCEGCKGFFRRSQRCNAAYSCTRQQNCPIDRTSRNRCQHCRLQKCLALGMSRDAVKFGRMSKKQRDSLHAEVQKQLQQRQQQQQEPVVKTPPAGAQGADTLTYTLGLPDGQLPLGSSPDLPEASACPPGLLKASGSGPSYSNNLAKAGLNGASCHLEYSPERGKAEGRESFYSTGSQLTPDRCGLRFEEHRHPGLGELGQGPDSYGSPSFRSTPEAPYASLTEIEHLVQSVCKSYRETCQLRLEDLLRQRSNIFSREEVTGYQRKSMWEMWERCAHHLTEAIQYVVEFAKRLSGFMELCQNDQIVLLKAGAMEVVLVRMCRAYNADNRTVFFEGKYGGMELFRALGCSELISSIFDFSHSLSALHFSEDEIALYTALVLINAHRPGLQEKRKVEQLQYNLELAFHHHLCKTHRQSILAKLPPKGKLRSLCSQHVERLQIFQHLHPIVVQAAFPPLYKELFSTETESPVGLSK
Cytochrome P450 3A4 (Homo sapiens), sequence (P08684 whole entry, looked up): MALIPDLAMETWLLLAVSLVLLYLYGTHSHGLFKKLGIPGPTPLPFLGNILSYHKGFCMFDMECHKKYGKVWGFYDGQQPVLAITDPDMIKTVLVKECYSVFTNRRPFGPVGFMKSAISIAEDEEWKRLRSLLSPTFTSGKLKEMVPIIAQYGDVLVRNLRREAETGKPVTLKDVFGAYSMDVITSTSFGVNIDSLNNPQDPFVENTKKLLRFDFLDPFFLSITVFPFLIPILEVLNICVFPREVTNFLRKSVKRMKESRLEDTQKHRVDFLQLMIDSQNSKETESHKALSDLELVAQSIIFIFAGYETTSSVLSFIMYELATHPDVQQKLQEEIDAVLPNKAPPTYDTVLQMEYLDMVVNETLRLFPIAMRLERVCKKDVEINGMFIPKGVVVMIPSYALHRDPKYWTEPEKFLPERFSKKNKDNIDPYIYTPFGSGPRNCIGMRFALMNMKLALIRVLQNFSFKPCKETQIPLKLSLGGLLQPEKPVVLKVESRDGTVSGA
Nucleoprotein (Lymphocytic choriomeningitis virus (strain Armstrong)), sequence (P09992 whole entry, looked up): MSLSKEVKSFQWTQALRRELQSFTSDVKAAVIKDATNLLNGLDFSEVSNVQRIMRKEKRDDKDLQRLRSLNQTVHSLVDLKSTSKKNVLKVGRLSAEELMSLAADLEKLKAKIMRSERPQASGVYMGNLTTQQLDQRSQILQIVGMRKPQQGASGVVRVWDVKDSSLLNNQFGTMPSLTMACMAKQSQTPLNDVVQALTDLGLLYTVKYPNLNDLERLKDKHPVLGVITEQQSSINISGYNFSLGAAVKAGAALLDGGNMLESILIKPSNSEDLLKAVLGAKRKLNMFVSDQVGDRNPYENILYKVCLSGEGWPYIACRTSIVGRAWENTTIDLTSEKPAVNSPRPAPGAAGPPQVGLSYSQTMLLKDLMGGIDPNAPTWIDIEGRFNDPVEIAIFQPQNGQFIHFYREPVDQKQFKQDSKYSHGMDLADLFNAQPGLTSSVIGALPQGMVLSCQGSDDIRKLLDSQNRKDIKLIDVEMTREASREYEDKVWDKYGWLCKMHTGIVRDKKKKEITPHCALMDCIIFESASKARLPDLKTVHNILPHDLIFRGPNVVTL
Alpha-galactosidase (Coffea arabica), sequence (Q42656 whole entry, looked up): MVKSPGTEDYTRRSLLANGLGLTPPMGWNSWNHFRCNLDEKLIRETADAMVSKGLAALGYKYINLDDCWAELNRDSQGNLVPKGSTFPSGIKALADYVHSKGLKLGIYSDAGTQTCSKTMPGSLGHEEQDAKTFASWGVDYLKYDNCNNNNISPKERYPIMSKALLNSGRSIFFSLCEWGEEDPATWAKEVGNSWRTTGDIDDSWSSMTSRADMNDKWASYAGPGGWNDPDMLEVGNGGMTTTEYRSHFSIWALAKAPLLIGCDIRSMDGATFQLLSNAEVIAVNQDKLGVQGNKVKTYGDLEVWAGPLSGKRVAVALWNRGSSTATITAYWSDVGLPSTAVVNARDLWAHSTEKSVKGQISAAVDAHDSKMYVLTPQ

Cc1nc(N)ncc1-c1nc(N2CCOCC2)c2sc(C(C)(C)O)cc2n1
active: Potency [1] 1530 nM | Potency [2] 863 nM | Potency [3] 1090 nM | Potency [4] 1720 nM | Potency [5] 7940 nM

c1ccc2c(c1)-c1cccc3cccc-2c13
inactive and 30.6 µM (active): Potency [10]
inactive: Potency [6] | Potency [7] | Potency [8] | Potency [9] | Potency [11] | max response [12] -12% and 0.837% | Potency [1] | Potency [2] | Potency [3] | Potency [4]

c1ccc(Nc2ccc3ccccc3c2)cc1
inactive: Potency [13] | Potency [7] | Potency [8] | Potency [9] | Potency [11] | max response [12] -8.38% and -2.45% | Potency [1] | Potency [2] | Potency [3] | Potency [4]
active: Potency [10] 42.2 µM and 54.5 µM

CC(=O)/C=C/c1ccccc1
inactive: Potency [6] | Potency [7] | Potency [8] | Potency [9] | Potency [10] | Potency [11] | max response [12] -6.98% | Potency [1] | Potency [2] | Potency [3] | Potency [4]

CCCN(CCc1ccccc1)C1CCc2c(O)cccc2C1 (stereo unspecified)
inactive: Potency [14] | Potency [1] | Potency [2] | Potency [3] | Potency [4]

NO
inactive: outcome [15] | Potency [14] | outcome [16] | Potency [1] | Potency [2] | Potency [3] | Potency [4]

Cc1cccc(C2CN(C)CCc3c2cc(O)c(O)c3Cl)c1 (stereo unspecified)
inactive: Potency [14] | outcome [16] | Potency [1] | Potency [2] | Potency [3] | Potency [4]

C=C/C(C)=C/[C@@]1(C)SC(=O)C(C)=C1O
inactive: Potency [14] | Potency [1] | Potency [2] | Potency [3] | Potency [4]

CCNC(=O)[C@H]1O[C@@H](n2cnc3c(N)nc(NCCc4ccc(CCC(=O)O)cc4)nc32)[C@H](O)[C@H]1O
inactive: Potency [14] | Potency [1] | Potency [2] | Potency [3] | Potency [4]

COc1ccc2c(c1)CCC1C2CC[C@@]2(C)C1CC[C@@H]2NCCCCCCN1C(=O)C=CC1=O (stereo partly specified)
inactive: Potency [14] | Potency [17] | outcome [16] | Potency [1] | Potency [2] | Potency [3] | Potency [4]

CC(C)(C)c1ccc(S(=O)(=O)/C=C/C#N)cc1
active: Potency [14] 11200 nM
inactive: Potency [1] | Potency [2] | Potency [3] | Potency [4]

Oc1ccccc1Cl
inactive: Potency [6] | Potency [7] | Potency [8] | Potency [9] | Potency [10] | max response [12] -1.76% | Potency [1] | Potency [2] | Potency [3] | Potency [4]

O=C(O)CNC(=O)C(CS)Cc1ccccc1 (stereo unspecified)
inactive: Potency [14] | Potency [17] | outcome [16] | Potency [1] | Potency [2] | Potency [3] | Potency [4]

Cc1c2oc3c(C)ccc(C(=O)NC4C(=O)NC(C(C)C)C(=O)N5CCCC5C(=O)N(C)CC(=O)N(C)C(C(C)C)C(=O)OC4C)c3nc-2c(C(=O)NC2C(=O)NC(C(C)C)C(=O)N3CCCC3C(=O)N(C)CC(=O)N(C)C(C(C)C)C(=O)OC2C)c(N)c1=O (stereo unspecified) (I: TVP[Sar][NMeV] / II: TVP[Sar][NMeV]; ester I:1-I:C, II:1-II:C; linker I:N-II:N via Actinocin(9to1); configuration not given here)
inactive: Potency [1] | Potency [2] | Potency [3] | Potency [4]
-91.5% [at 27.1 µM]: activity change, negative = inhibition [5]

N#C/C(=C\c1ccc(O)c(O)c1)C(=O)NCCCNC(=O)/C(C#N)=C/c1ccc(O)c(O)c1
inactive: Potency [13] | outcome [18] | outcome [15] | Potency [14] | outcome [16] | Potency [1] | Potency [2] | Potency [3] | Potency [4]
active: Potency [6] 2000 nM | Potency [17] 316 nM and 2.12 µM

COC1=CC(=O)OC(CCc2ccc3c(c2)OCO3)C1 (stereo unspecified)
inactive: Potency [13] | Potency [7] | Potency [10] | Potency [11] | max response [12] -4.13% | Potency [1] | Potency [2] | Potency [3] | Potency [4]
active: Potency [6] 2000 nM
